Measurements reported in PubChem BioAssay AID1159580 (chemical genetic matrix, 2015).
The whole screen tested about 5,500 compounds, of which about 2,000 (36%) were called active. Another 18% or so got no clear call; they are omitted. Some of the results follow. Unmarked numbers belong to inactive results. No stated cut-off is given here; in the data, active means normalized growth mostly below about 0.91 (no sharp cut-off); inconclusive means no clear call, values can overlap the other calls; inactive means mostly above about 0.92.

Test: chemical genetic growth profiling, strain panel (AID 1159580);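 further: tested at 20 µM; growth read once vehicle control cultures reached saturation at 30 °C; 1 = growth at the plate median or of vehicle wells; lower values mean less growth of the strain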
Conditions: growth OD

C[C@](N)(Cc1ccc(O)c(O)c1)C(=O)O
normalized growth (S. cerevisiae deletion strains, locus YJR075W, strain HOC1, active compounds read low): 1.01
normalized growth (S. cerevisiae deletion strains, locus YKL009W, strain mrt4, active compounds read low): 0.97
normalized growth (S. cerevisiae deletion strains, locus YKL068W, active compounds read low): 0.997
normalized growth (S. cerevisiae deletion strains, locus YKL085W, strain MDH1 (second series), active compounds read low): 0.983
normalized growth (S. cerevisiae deletion strains, locus YKL085W, strain MDH1, active compounds read low): 0.983
normalized growth (S. cerevisiae deletion strains, locus YKL160W, strain elf1, active compounds read low): 0.927
normalized growth (S. cerevisiae deletion strains, locus YKL190W, strain CNB1, active compounds read low): 0.951
normalized growth (S. cerevisiae deletion strains, locus YKR001C, strain vps1, active compounds read low): 0.979
normalized growth (S. cerevisiae deletion strains, locus YKR026C, strain gcn3, active compounds read low): 0.986
normalized growth (S. cerevisiae deletion strains, locus YKR091W, strain srl3, active compounds read low): 0.972
normalized growth (S. cerevisiae deletion strains, locus YLL001W, strain dnm1, active compounds read low): 0.914
normalized growth (S. cerevisiae deletion strains, locus YLL026W, active compounds read low): 0.984
normalized growth (S. cerevisiae deletion strains, locus YLL041C, strain sdh2, active compounds read low): 0.994
normalized growth (S. cerevisiae deletion strains, locus YLR027C, strain aat2, active compounds read low): 0.983
normalized growth (S. cerevisiae deletion strains, locus YLR039C, strain RIC1, active compounds read low): 0.975
normalized growth (S. cerevisiae deletion strains, locus YLR058C, strain SHM2, active compounds read low): 0.979
normalized growth (S. cerevisiae deletion strains, locus YLR102C, strain apc9, active compounds read low): 1
normalized growth (S. cerevisiae deletion strains, locus YLR113W, strain HOG1, active compounds read low): 1
normalized growth (S. cerevisiae deletion strains, locus YLR221C, strain rsa3, active compounds read low): 0.911
normalized growth (S. cerevisiae deletion strains, locus YLR258W, strain gsy2, active compounds read low): 0.959
normalized growth (S. cerevisiae deletion strains, locus YLR262C, strain YPT6 (second series), active compounds read low): 0.892
normalized growth (S. cerevisiae deletion strains, locus YLR262C, strain YPT6, active compounds read low): 0.878
normalized growth (S. cerevisiae deletion strains, locus YLR268W, strain sec22, active compounds read low): 1.06
normalized growth (S. cerevisiae deletion strains, locus YLR320W, strain mms22, active compounds read low): 0.944
normalized growth (S. cerevisiae deletion strains, locus YLR330W, strain CHS5, active compounds read low): 0.982
normalized growth (S. cerevisiae deletion strains, locus YLR342W, strain FKS1 (second series), active compounds read low): 0.861
normalized growth (S. cerevisiae deletion strains, locus YLR342W, strain FKS1, active compounds read low): 0.967
normalized growth (S. cerevisiae deletion strains, locus YLR357W, strain rsc2, active compounds read low): 0.92
normalized growth (S. cerevisiae deletion strains, locus YLR370C, strain arc18, active compounds read low): 0.945
normalized growth (S. cerevisiae deletion strains, locus YLR371W, strain rom2, active compounds read low): 0.983
normalized growth (S. cerevisiae deletion strains, locus YLR384C, strain iki3, active compounds read low): 0.981
normalized growth (S. cerevisiae deletion strains, locus YLR418C, strain cdc73, active compounds read low): 1
normalized growth (S. cerevisiae deletion strains, locus YML016C, strain PPZ1, active compounds read low): 0.957
normalized growth (S. cerevisiae deletion strains, locus YML032C, strain rad52, active compounds read low): 1.01
normalized growth (S. cerevisiae deletion strains, locus YML120C, strain ndi1, active compounds read low): 0.915
normalized growth (S. cerevisiae deletion strains, locus YML124C, strain tub3, active compounds read low): 0.993
normalized growth (S. cerevisiae deletion strains, locus YMR058W, strain fet3, active compounds read low): 0.944
normalized growth (S. cerevisiae deletion strains, locus YMR078C, strain ctf18, active compounds read low): 0.99
normalized growth (S. cerevisiae deletion strains, locus YMR125W, strain sto1, active compounds read low): 0.941
normalized growth (S. cerevisiae deletion strains, locus YMR129W, active compounds read low): 0.985
normalized growth (S. cerevisiae deletion strains, locus YMR205C, strain PFK2, active compounds read low): 0.983
normalized growth (S. cerevisiae deletion strains, locus YMR223W, strain ubp8, active compounds read low): 0.938
normalized growth (S. cerevisiae deletion strains, locus YMR231W, strain pep5, active compounds read low): 0.988
normalized growth (S. cerevisiae deletion strains, locus YMR263W, strain SAP30, active compounds read low): 1
normalized growth (S. cerevisiae deletion strains, locus YMR307W, strain GAS1, active compounds read low): 0.765
normalized growth (S. cerevisiae deletion strains, locus YNL067W, strain RPL9B, active compounds read low): 0.979
normalized growth (S. cerevisiae deletion strains, locus YNL071W, strain lat1, active compounds read low): 0.978
normalized growth (S. cerevisiae deletion strains, locus YNL128W, strain TEP1, active compounds read low): 0.896
normalized growth (S. cerevisiae deletion strains, locus YNL153C, strain GIM3, active compounds read low): 1.01
normalized growth (S. cerevisiae deletion strains, locus YNL183C, strain NPR1, active compounds read low): 0.976
normalized growth (S. cerevisiae deletion strains, locus YNL209W, strain ssb2, active compounds read low): 0.891 (active)
normalized growth (S. cerevisiae deletion strains, locus YNL233W, strain BNI4, active compounds read low): 0.972
normalized growth (S. cerevisiae deletion strains, locus YNL248C, strain rpa49, active compounds read low): 0.979
normalized growth (S. cerevisiae deletion strains, locus YNL250W, strain rad50, active compounds read low): 0.982
normalized growth (S. cerevisiae deletion strains, locus YNL271C, strain bni1, active compounds read low): 0.989
normalized growth (S. cerevisiae deletion strains, locus YNL298W, strain CLA4, active compounds read low): 0.999
normalized growth (S. cerevisiae deletion strains, locus YNL307C, strain MCK1, active compounds read low): 0.996
normalized growth (S. cerevisiae deletion strains, locus YNL322C, strain KRE1 (second series), active compounds read low): 0.96
normalized growth (S. cerevisiae deletion strains, locus YNL322C, strain KRE1, active compounds read low): 0.984
normalized growth (S. cerevisiae deletion strains, locus YNR049C, strain mso1, active compounds read low): 0.969
normalized growth (S. cerevisiae deletion strains, locus YNR052C, strain pop2, active compounds read low): 0.991
normalized growth (S. cerevisiae deletion strains, locus YOL006C, strain TOP1, active compounds read low): 0.529 (active)
normalized growth (S. cerevisiae deletion strains, locus YOL012C, strain htz1): 0.552
normalized growth (S. cerevisiae deletion strains, locus YOL147C, strain pex11, active compounds read low): 0.989
normalized growth (S. cerevisiae deletion strains, locus YOR001W, strain rrp6, active compounds read low): 1.02
normalized growth (S. cerevisiae deletion strains, locus YOR061W, strain CKA2, active compounds read low): 0.938
normalized growth (S. cerevisiae deletion strains, locus YOR069W, strain VPS5, active compounds read low): 0.991
normalized growth (S. cerevisiae deletion strains, locus YOR070C, strain gyp1, active compounds read low): 0.988
normalized growth (S. cerevisiae deletion strains, locus YOR080W, strain dia2, active compounds read low): 0.956
normalized growth (S. cerevisiae deletion strains, locus YOR083W, strain WHI5, active compounds read low): 0.919
normalized growth (S. cerevisiae deletion strains, locus YOR106W, strain vam3, active compounds read low): 0.885
normalized growth (S. cerevisiae deletion strains, locus YOR136W, strain idh2, active compounds read low): 0.99
normalized growth (S. cerevisiae deletion strains, locus YOR144C, strain elg1, active compounds read low): 1.01
normalized growth (S. cerevisiae deletion strains, locus YOR184W, strain ser1, active compounds read low): 0.998
normalized growth (S. cerevisiae deletion strains, locus YOR231W, strain MKK1, active compounds read low): 1.03
normalized growth (S. cerevisiae deletion strains, locus YOR265W, strain rbl2, active compounds read low): 0.956
normalized growth (S. cerevisiae deletion strains, locus YOR270C, strain vph1, active compounds read low): 0.965
normalized growth (S. cerevisiae deletion strains, locus YOR290C, strain snf2, active compounds read low): 0.86 (active)
normalized growth (S. cerevisiae deletion strains, locus YOR316C, strain cot1, active compounds read low): 1
normalized growth (S. cerevisiae deletion strains, locus YPL051W, strain arl3, active compounds read low): 0.947
normalized growth (S. cerevisiae deletion strains, locus YPL055C, strain LGE1, active compounds read low): 0.915
normalized growth (S. cerevisiae deletion strains, locus YPL078C, strain atp4, active compounds read low): 0.947
normalized growth (S. cerevisiae deletion strains, locus YPL106C, strain sse1, active compounds read low): 0.882
normalized growth (S. cerevisiae deletion strains, locus YPL240C, strain hsp82, active compounds read low): 0.979
normalized growth (S. cerevisiae deletion strains, locus YPL241C, strain CIN2, active compounds read low): 0.966
normalized growth (S. cerevisiae deletion strains, locus YPL256C, strain CLN2, active compounds read low): 1.08
normalized growth (S. cerevisiae deletion strains, locus YPR119W, strain clb2, active compounds read low): 0.993
normalized growth (S. cerevisiae deletion strains, locus YPR141C, strain kar3, active compounds read low): 0.987
normalized growth (S. cerevisiae deletion strains, locus YPR163C, strain tif3, active compounds read low): 1
normalized growth (S. cerevisiae deletion strains, locus YPR167C, strain met16, active compounds read low): 0.997
normalized growth (S. cerevisiae deletion strains, strain wtn01, active compounds read low): 1.01
normalized growth (S. cerevisiae strains, strain wild type, active compounds read low): 0.9 (active)
